Measurements taken from PubChem BioAssay (Tox21).
Results filed as inconclusive are left out. Calls of active or inactive are those of the source. Unless noted, the call rests on the fitted dose curve; in most records, active means well fitted curve in the direction sought with a large enough effect in the repeat runs; inconclusive means weak or mixed curves; inactive means no such curve, though single readings can be large; an effect the other way counts as inactive or inconclusive.

What was measured:
[1] = molecular target: Retinoic acid receptor RXR-alpha (Homo sapiens) (UniProt P19793); test: qHTS assay to identify small molecule agonists of the RXR signaling pathway (AID 1159527; calls by dose curve; further: nearly all actives have a fitted effect of over 35% in size; further: potency means the concentration at half of the fitted maximal effect)
Summary of the method: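 GeneBLAzer RXR-alpha-UAS-bla HEK 293T cells in 2% charcoal-stripped FBS medium were exposed to compounds for 16 hr at 37 C in agonist mode. Beta-lactamase reporter read as 460/530 nm FRET ratio after 2 hr substrate loading.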

[2] = qHTS assay to identify small molecule agonists of the RXR signaling pathway - cell viability counter screen (AID 1159529); further: nearly all actives have a fitted effect of over 50% in size
Summary of the method: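 RXR-alpha-UAS-bla HEK 293T cells in medium with 2% charcoal-stripped FBS were pre-incubated 5 hr, then compound-treated 16 hr at 37 C. Viability was read by CellTiter-Glo luminescence in the same wells as the beta-lactamase assay, with tetraoctyl ammonium bromide as positive control.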

[3] = qHTS assay to identify small molecule antagonists of the retinoid acid receptor (RAR) signaling pathway - cell viability counter screen (AID 1159551); further: nearly all actives have a fitted effect of over 35% in size
Summary of the method: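 Measured by luminescent ATP detection, viability reflects C3RL4 cells treated 6 h at 37 C with test chemicals in the presence of 1 uM (final) retinol.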

[4] = qHTS assay to identify small molecule antagonists of the retinoic acid receptor (RAR) signaling pathway (AID 1159552; further: nearly all actives have a fitted effect of over 50% in size; further: potency means the concentration at half of the fitted maximal effect)
Summary of the method: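 Retinol signaling pathway inhibitors screened in C3RL4 RARE-luciferase reporter cells seeded overnight at 37 C, then compounds added with 1 uM (final) retinol as pathway substrate. After 6 hr at 37 C, luciferase luminescence read after 30 min at room temperature.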

[5] = qHTS assay to identify small molecule agonists of the retinoic acid receptor (RAR) signaling pathway (AID 1159553); conditions: C3RL4 RARE luciferase reporter, agonist, 6 h; activation: at 73.3 µM (top of the series); further: potency means the concentration at half of the fitted maximal effect
Summary of the method: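 6 hr compound exposure (DMSO vehicle) of overnight-plated C3RL4 RARE-luc cells at 37 C; luminescence quantified after 30 min RT with luciferase reagent.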

[6] = qHTS assay to identify small molecule antagonists of the estrogen related receptor (ERR) signaling pathway from Tox21 library - cell viability counter screen (AID 1224834); further: nearly all actives have a fitted effect of over 30% in size; further: potency means the concentration at half of the fitted maximal effect
Summary of the method: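 Seeded ERR cells were rested 6 h at 37 C/5% CO2 before compounds, positive and negative controls or DMSO were added. Incubation continued for 17.5 h, and viability was then quantified by CellTiter-Fluor fluorescence.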

[7] = molecular target: Luciferin 4-monooxygenase (Photinus pyralis) (UniProt P08659); test: qHTS assay to identify small molecule inhibitors of firefly luciferase (AID 1224835); further: nearly all actives have a fitted effect of over 25% in size; further: potency means the concentration at half of the fitted maximal effect
Summary of the method: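 Inhibition of purified Photinus luciferase is measured by luminescence. Substrate levels (D-luciferin, ATP) sit at their KM values. Each compound is tested in a concentration series.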

[8] = qHTS assay to identify small molecule agonists of the constitutive androstane receptor (CAR) signaling pathway - cell viability counter screen (AID 1224836); further: nearly all actives have a fitted effect of over 45% in size
Summary of the method: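 HepG2 cells stably carrying hCAR and a CYP2B6-2.2kb reporter; 15-concentration compounds plus PK11195 (final 0.75 uM), 23 hr at 37 C/5% CO2. Viability read by CellTiter-Fluor fluorescence.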

[9] = qHTS assay to identify small molecule antagonists of the constitutive androstane receptor (CAR) signaling pathway - cell viability counter screen (AID 1224837); further: nearly all actives have a fitted effect of over 45% in size
Summary of the method: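 To flag cytotoxic false antagonists, HepG2 hCAR/CYP2B6-2.2kb cells were treated 23 hr with 15-concentration compound series and 50 nM CITCO at 37 C/5% CO2; CellTiter-Fluor fluorescence was the measured end point.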

[10] = molecular target: Nuclear receptor subfamily 1 group I member 3 (Homo sapiens) (UniProt Q14994); test: qHTS assay to identify small molecule antagonists of the constitutive androstane receptor (CAR) signaling pathway (AID 1224838);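 further: HepG2 cells stably expressing hCAR with CYP2B6 luciferase reporter stimulated by CITCO; nearly all actives have a fitted effect of over 40% in size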
Summary of the method: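 Human hepatoma HepG2 cells expressing hCAR and a CYP2B6 promoter (2.2 kb) luciferase construct; compound titration (15 points) with 50 nM CITCO final, 24 h at 37 C/5% CO2; luminescence via ONE-Glo after 30 min at room temperature.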
On the % scale 0 is the no-effect control and ±100 the full control effect.

Sequence of Retinoic acid receptor RXR-alpha (Homo sapiens) (P19793 whole entry, looked up): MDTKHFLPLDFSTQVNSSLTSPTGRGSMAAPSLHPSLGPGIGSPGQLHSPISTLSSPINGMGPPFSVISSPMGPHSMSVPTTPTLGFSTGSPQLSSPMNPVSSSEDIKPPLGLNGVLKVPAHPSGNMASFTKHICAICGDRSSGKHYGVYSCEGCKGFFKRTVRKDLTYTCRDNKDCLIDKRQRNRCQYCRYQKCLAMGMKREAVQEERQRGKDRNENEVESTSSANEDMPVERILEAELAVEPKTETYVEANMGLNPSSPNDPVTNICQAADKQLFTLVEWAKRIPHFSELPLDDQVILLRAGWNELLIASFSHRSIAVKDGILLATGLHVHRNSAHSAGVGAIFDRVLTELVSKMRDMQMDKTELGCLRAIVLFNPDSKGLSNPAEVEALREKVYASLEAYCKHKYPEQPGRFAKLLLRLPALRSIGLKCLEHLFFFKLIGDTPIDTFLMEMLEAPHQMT
Sequence of Nuclear receptor subfamily 1 group I member 3 (Homo sapiens) (Q14994 whole entry, looked up): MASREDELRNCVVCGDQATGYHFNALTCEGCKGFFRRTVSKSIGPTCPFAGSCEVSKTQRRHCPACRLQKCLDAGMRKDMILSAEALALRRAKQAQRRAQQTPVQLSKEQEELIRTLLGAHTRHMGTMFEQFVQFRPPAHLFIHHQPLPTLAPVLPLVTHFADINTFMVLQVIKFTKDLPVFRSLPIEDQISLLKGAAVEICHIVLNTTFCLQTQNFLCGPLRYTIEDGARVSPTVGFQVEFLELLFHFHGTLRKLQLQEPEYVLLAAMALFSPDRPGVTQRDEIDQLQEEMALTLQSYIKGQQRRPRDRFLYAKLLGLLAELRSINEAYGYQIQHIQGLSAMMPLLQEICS
Sequence of Luciferin 4-monooxygenase (Photinus pyralis) (P08659 whole entry, looked up): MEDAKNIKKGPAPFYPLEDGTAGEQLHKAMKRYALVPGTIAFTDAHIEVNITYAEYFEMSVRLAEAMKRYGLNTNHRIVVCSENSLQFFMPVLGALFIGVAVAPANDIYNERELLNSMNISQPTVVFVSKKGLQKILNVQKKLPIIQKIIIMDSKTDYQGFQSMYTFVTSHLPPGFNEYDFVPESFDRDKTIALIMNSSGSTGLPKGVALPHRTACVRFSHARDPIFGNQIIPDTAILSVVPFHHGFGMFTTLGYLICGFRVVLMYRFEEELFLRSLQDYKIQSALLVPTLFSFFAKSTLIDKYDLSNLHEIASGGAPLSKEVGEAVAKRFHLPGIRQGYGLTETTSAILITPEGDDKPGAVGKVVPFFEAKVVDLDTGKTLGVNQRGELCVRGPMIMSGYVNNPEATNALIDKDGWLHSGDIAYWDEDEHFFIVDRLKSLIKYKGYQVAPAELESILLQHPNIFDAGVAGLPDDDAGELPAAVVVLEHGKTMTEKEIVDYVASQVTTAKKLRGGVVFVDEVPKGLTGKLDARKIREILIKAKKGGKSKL

COCCOCCOCCOC
inactive: Potency [1] | outcome [2] | outcome [3] | Potency [4] | Potency [5] | Potency [6] | Potency [7] | outcome [8] | Potency [9]

Cc1ccccc1C
inactive: Potency [1] | outcome [2] | outcome [3] | Potency [4] | Potency [5] | Potency [6] | Potency [7] | Potency [9]

C=CCOc1cc(Cl)ccc1C(=O)NCCN(CC)CC
inactive: Potency [1] | outcome [2] | outcome [3] | Potency [4] | Potency [5] | Potency [6] | Potency [7] | outcome [8] | Potency [9] | Potency [10]

CN(C)CCCNCCC#N
inactive: Potency [1] | outcome [2] | outcome [3] | Potency [4] | Potency [5] | Potency [6] | Potency [7] | outcome [8] | Potency [9] | Potency [10]

O=S(=O)(O)CCO
inactive: Potency [1] | outcome [2] | outcome [3] | Potency [4] | Potency [5] | Potency [6] | Potency [7] | outcome [8] | Potency [9]

C=CCOCC(O)CCl (centres undefined)
inactive: Potency [1] | outcome [2] | outcome [3] | Potency [4] | Potency [5] | Potency [6] | Potency [7] | Potency [9]

CCCCCC(=O)OCC
inactive: Potency [1] | outcome [2] | outcome [3] | Potency [4] | Potency [5] | Potency [6] | Potency [7] | outcome [8] | Potency [9]

Cc1nc2n(c(=O)c1CCN1CCC(C(=O)c3ccc(F)cc3)CC1)CCS2
inactive: Potency [1] | outcome [2] | outcome [3] | Potency [4] | Potency [5] | Potency [6] | Potency [7] | outcome [8] | Potency [9]

COc1cc2c(Nc3ccc(Br)cc3F)ncnc2cc1OCC1CCN(C)CC1
inactive: Potency [1] | outcome [2] | outcome [3] | Potency [4] | Potency [5] | Potency [6] | Potency [7] | outcome [8] | Potency [9] | Potency [10]

CNCc1ccccc1
inactive: Potency [1] | outcome [2] | outcome [3] | Potency [5] | Potency [6] | Potency [7] | Potency [9]
active: Potency [4] 0.106 µM

CCOc1ccc(NC(=O)OC(C)C)cc1OCC
inactive: Potency [1] | outcome [2] | outcome [3] | Potency [4] | Potency [5] | Potency [6] | Potency [7] | outcome [8] | Potency [9] | Potency [10]

COc1cc(C=O)ccc1OC(=O)C(C)C
inactive: Potency [1] | outcome [2] | outcome [3] | Potency [4] | Potency [5] | Potency [6] | Potency [7] | outcome [8] | Potency [9]

CCOC(=O)CC(CC(=O)OCC)(OC(C)=O)C(=O)OCC
inactive: Potency [1] | outcome [2] | outcome [3] | Potency [4] | Potency [5] | Potency [6] | Potency [7] | outcome [8] | Potency [9] | Potency [10]

O=C(Oc1ccccc1C(=O)O)c1ccccc1O
inactive: Potency [1] | outcome [2] | outcome [3] | Potency [4] | Potency [5] | Potency [6] | Potency [7] | Potency [9]

Nc1ccc(/C=C/c2ccc(N)cc2S(=O)(=O)O)c(S(=O)(=O)O)c1
inactive: activation [1] 6.35% [at 0.29 µM] | activity change, negative = cytotoxicity [2] 1.24% [at 0.29 µM] | activity change, negative = cytotoxicity [3] 2.39% [at 0.349 µM] | activity, negative = inhibition [4] 3.51% [at 0.349 µM] | activation [5] -0.705% [at 0.756 µM] | viability change, negative = cytotoxic [6] 2.37% [at 0.349 µM] | activity change, negative = inhibition [7] 0.257% [at 0.435 µM] | viability change, negative = cytotoxic [8] 6.71% [at 0.349 µM] | activity change, negative = cytotoxicity [9] 10.1% [at 0.349 µM] | activity, negative = inhibition [10] -20.1% [at 0.349 µM]

CCCCCCCCCCCCC1CO1 (centres undefined)
inactive: Potency [1] | outcome [2] | outcome [3] | Potency [4] | Potency [5] | Potency [6] | Potency [7] | outcome [8] | Potency [9] | Potency [10]

C=C(C)C(=O)OC1CC(C)CC(C)(C)C1 (centres undefined)
inactive: Potency [1] | outcome [2] | outcome [3] | Potency [4] | Potency [5] | Potency [6] | Potency [7] | Potency [9]

NS(=O)(=O)c1ccccc1OC(F)(F)F
inactive: Potency [1] | outcome [2] | outcome [3] | Potency [4] | Potency [5] | Potency [6] | Potency [7] | Potency [9]

CCCCCCCCCCCCC
inactive: Potency [1] | outcome [2] | outcome [3] | Potency [4] | Potency [5] | Potency [6] | Potency [7] | Potency [9]

O=C(CN1CCN(Cc2ccc3c(c2)OCO3)CC1)N1c2ccccc2Sc2ccccc21
inactive: Potency [1] | outcome [2] | outcome [3] | Potency [4] | Potency [5] | Potency [6] | Potency [7] | outcome [8] | Potency [9] | Potency [10]

O=C(O)c1ccccc1C(=O)OCc1ccccc1
inactive: Potency [1] | outcome [2] | outcome [3] | Potency [4] | Potency [6] | outcome [8] | Potency [9] | Potency [10]
active: Potency [5] 48.6 µM | Potency [7] 39.9 µM

CCC1Nc2cc(Cl)c(S(N)(=O)=O)cc2S(=O)(=O)N1 (centres undefined)
inactive: Potency [1] | outcome [2] | outcome [3] | Potency [4] | Potency [5] | Potency [6] | Potency [7] | outcome [8] | Potency [9]

O=S1(=O)CCCC1
inactive: Potency [1] | outcome [2] | outcome [3] | Potency [4] | Potency [5] | Potency [6] | Potency [7] | outcome [8] | Potency [9] | Potency [10]

CCC(CO)CO
inactive: Potency [1] | outcome [2] | outcome [3] | Potency [4] | Potency [5] | Potency [6] | Potency [7] | Potency [9]

COC(OC)C(C)c1ccccc1 (centres undefined)
inactive: Potency [1] | outcome [2] | outcome [3] | Potency [4] | Potency [5] | Potency [6] | Potency [7] | outcome [8] | Potency [9]

O=C(O)c1ccc(OCCN2CCCCC2)cc1
inactive: Potency [1] | outcome [2] | outcome [3] | Potency [4] | Potency [5] | Potency [6] | Potency [7] | Potency [9]

O=C(O)c1c(Cl)ccc(Cl)c1Cl
inactive: outcome [2] | outcome [3] | Potency [4] | Potency [5] | Potency [6] | Potency [7] | outcome [8] | Potency [9] | Potency [10]
active: Potency [1] 15.5 µM

CCS(=O)(=O)CCn1c([N+](=O)[O-])cnc1C
inactive: Potency [1] | outcome [2] | outcome [3] | Potency [4] | Potency [5] | Potency [6] | Potency [7] | outcome [8] | Potency [9] | Potency [10]

C[C@H](CCC(=O)NCC(=O)O)[C@H]1CC[C@H]2[C@@H]3[C@H](O)C[C@@H]4C[C@H](O)CC[C@]4(C)[C@H]3C[C@H](O)[C@]12C
inactive: Potency [1] | outcome [2] | outcome [3] | Potency [4] | Potency [5] | Potency [6] | Potency [7] | Potency [9]

CCc1nccnc1C
inactive: Potency [1] | outcome [2] | outcome [3] | Potency [4] | Potency [5] | Potency [6] | Potency [7] | Potency [9]

O=C(O)Cc1cccc(-c2cc(CCCCCCc3ccc(O[C@H]4O[C@H](CO)[C@@H](O)[C@H](O)[C@@H]4O)c(-c4cccc(CC(=O)O)c4)c3)ccc2O[C@H]2O[C@H](CO)[C@@H](O)[C@H](O)[C@@H]2O)c1
inactive: activation [1] 6.74% [at 0.29 µM] | activity change, negative = cytotoxicity [2] 12.1% [at 0.29 µM] | activity change, negative = cytotoxicity [3] -1.44% [at 0.349 µM] | activation [5] 0.783% [at 0.756 µM] | viability change, negative = cytotoxic [6] -1.71% [at 0.349 µM] | activity change, negative = inhibition [7] 2.97% [at 0.435 µM] | viability change, negative = cytotoxic [8] 5.82% [at 0.349 µM] | activity change, negative = cytotoxicity [9] 5.71% [at 0.349 µM]

CC(=O)Nc1ccc(C)cc1
inactive: Potency [1] | outcome [2] | outcome [3] | Potency [5] | Potency [6] | Potency [7] | outcome [8] | Potency [9]

C1=C\CC/C=C\CC/1
inactive: Potency [1] | outcome [2] | outcome [3] | Potency [4] | Potency [5] | Potency [6] | Potency [7] | Potency [9] | Potency [10]

COc1cc([N+](=O)[O-])ccc1N
active: Potency [6] 24.3 µM
inactive: Potency [1] | outcome [2] | outcome [3] | Potency [4] | Potency [7] | Potency [10]

Nc1c(NC/C=C\COc2cc(CN3CCCCC3)ccn2)c(=O)c1=O
inactive: activation [1] 10.6% [at 15.8 µM] | activity change, negative = cytotoxicity [2] 0.401% [at 15.8 µM] | activity change, negative = cytotoxicity [3] 3.28% [at 19 µM] | activity, negative = inhibition [4] -5.94% [at 19 µM] | Potency [5] | viability change, negative = cytotoxic [6] -12.4% [at 19 µM] | activity change, negative = inhibition [7] 10.6% [at 23.6 µM] | activity, negative = inhibition [10] 4.07% [at 19 µM]

O=C(/C=C/c1ccccc1)NCCO
inactive: Potency [1] | outcome [2] | outcome [3] | Potency [4] | Potency [5] | Potency [6] | Potency [9] | Potency [10]
